{"source": "PubChem BioAssay (Tox21)", "note": "A number with no mark means an inactive call. Calls of active or inactive are those of the source. The call rests on the fitted dose curve; in most records, active means well fitted activation curve with a large enough effect in the repeat runs; inconclusive means weak or mixed curves; inactive means flat fitted curve, though single readings scatter. On the % scale 0 is the no-effect control and ±100 the full control effect.", "data": [{"experiment": "A CellTox Green Cytotoxicity Assay to monitor cytotoxicity in HEK293 cells - 0 hour (AID 1224869); further: nearly all actives have a fitted effect of over 50% in size", "details": "CellTox Green fluorescence; series mostly up to 76.8 µM", "from_the_text": "National Center for Advancing Translational Sciences [NCATS]\nNIH Chemical Genomics Center [NCGC]\nU.S. Environmental Protection Agency [EPA]\nNational Institutes of Environmental Health Sciences [NIEHS]\nNational Toxicology Program [NTP]\nCell-based models are critical for drug discovery. Determining the natural cytotoxic effects resulting from test compounds is an essential research activity. A CellTox Green Cytotoxicity Assay to monitor cytotoxicity in real time of continues cell culture during 40 hours of the compound treatment was used to screen Tox21 10K library compounds in Hek293 cells. CellTox Green Cytotoxicity Assay is a nonlytic, homogeneous, biofluorescent method to measure cytotoxicity in cell culture after experimental manipulation. The assay system uses a proprietary asymmetric cyanine dye that is excluded from viable cells but preferentially stains the dead cell's DNA. […] Viable cells produce no appreciable increases in fluorescence. Therefore, the fluorescence signal produced by the binding interaction with dead cell DNA is proportional to cytotoxicity.\nThe mixture of Hek293 cell suspension and reagents were dispensed at 600cells/6 ul/well in 1536-well tissue culture treated black solid bottom plates using a Multidrop dispenser. After the assay plates were incubated at a 37 C/5% CO2 incubator for 5 hours, 23 nL of compounds dissolved in DMSO, positive and negative controls was transferred to the assay plate by a pintool work station. The plates were incubated at 37 C for 40 hours. The fluorescence intensity were measured at 0h, 8h, 16h, 24h, 32h and 40h time points using ViewLux plate reader during compound treatment.", "values": [{"compound": "CC(C)=O", "outcome": "inactive"}, {"compound": "O=C1CCCC(=O)O1", "outcome": "inactive"}, {"compound": "O=C(c1ccc(O)cc1)c1ccc(O)c(O)c1O", "outcome": "inactive"}, {"compound": "N[C@@H](COP(=O)(O)O)C(=O)O", "cytotoxicity": "-3.53% [at 15.8 µM]"}, {"compound": "CCCN1C[C@H](CSC)C[C@@H]2c3cccc4[nH]cc(c34)C[C@H]21", "outcome": "inactive"}, {"compound": "CC(C)C[C@H](NC(=O)CNC(=O)[C@H](Cc1ccc(O)cc1)NC(=O)[C@H](CO)NC(=O)[C@H](Cc1c[nH]c2ccccc12)NC(=O)[C@H](Cc1cnc[nH]1)NC(=O)[C@@H]1CCC(=O)N1)C(=O)N[C@@H](CCCN=C(N)N)C(=O)N1CCC[C@H]1C(=O)NCC(N)=O", "note": "(stereo in doubt)", "outcome": "inactive"}, {"compound": "CC1=C(C(=O)O)N2C(=O)[C@@H](NC(=O)[C@H](N)c3ccc(O)cc3)[C@H]2SC1", "outcome": "inactive"}, {"compound": "COC(=O)CCCCCCCC(=O)OC", "outcome": "inactive"}, {"compound": "O=C(OCc1ccccc1)C(=O)OCc1ccccc1", "outcome": "inactive"}, {"compound": "Cc1ccc2ccc(Cl)cc2n1", "outcome": "inactive"}, {"compound": "CC(N)C(=O)OC(C)(C)Cc1ccc(Cl)cc1", "note": "(stereo not given)", "outcome": "inactive"}, {"compound": "CCCCOC(=O)c1ccccc1", "outcome": "inactive"}, {"compound": "O=P(O)(O)OP(=O)(O)O", "outcome": "inactive"}, {"compound": "O=C(O)c1cc(Cl)cc([N+](=O)[O-])c1Cl", "outcome": "inactive"}, {"compound": "COc1ccc(Br)c(C)c1", "outcome": "inactive"}, {"compound": "OC[C@H](Cc1cccc(O)c1)[C@H](CO)Cc1cccc(O)c1", "outcome": "inactive"}, {"compound": "CC(C)OC(=O)CCCCC(=O)OC(C)C", "outcome": "inactive"}, {"compound": "CCNC(=O)C1CC(C)CCC1C(C)C", "note": "(stereo not given)", "outcome": "inactive"}, {"compound": "CCCCOCCOC(=O)COc1nc(Cl)c(Cl)cc1Cl", "outcome": "inactive"}, {"compound": "O=C(NCCN1CCOCC1)c1ccc(Cl)cc1", "outcome": "inactive"}, {"compound": "C=COCCOCCOCCOC=C", "outcome": "inactive"}, {"compound": "C[C@H](CCC(=O)O)[C@H]1CC[C@H]2[C@@H]3C(=O)C[C@@H]4CC(=O)CC[C@]4(C)[C@H]3CC(=O)[C@]12C", "outcome": "inactive"}, {"compound": "CC(C(=O)O)c1ccc2c(c1)CC(=O)c1ccccc1S2", "note": "(stereo not given)", "outcome": "inactive"}, {"compound": "Cc1ccc2c(c1)OCC(=O)CO2", "outcome": "inactive"}, {"compound": "Cc1cc(C(C)(C)C)c(O)c(C)c1CC1=NCCN1", "outcome": "inactive"}, {"compound": "CCOCCOCCOCC", "outcome": "inactive"}, {"compound": "FC(F)(F)c1ccccc1-n1ccnc1", "outcome": "inactive"}, {"compound": "Nc1ccc2cc(S(=O)(=O)O)cc(O)c2c1", "outcome": "inactive"}, {"compound": "BrCCCCCBr", "outcome": "inactive"}, {"compound": "NS(=O)(=O)c1cc2c(cc1Cl)CN(C1CCCCC1)C2=O", "outcome": "inactive"}, {"compound": "OCCCCC(O)CO", "note": "(stereo not given)", "outcome": "inactive"}, {"compound": "COc1cc(C(=S)N2CCOCC2)cc(OC)c1OC", "outcome": "inactive"}, {"compound": "O=C(OCC(COC(=O)c1cccnc1)(COC(=O)c1cccnc1)COC(=O)c1cccnc1)c1cccnc1", "outcome": "inactive"}, {"compound": "CN(C)CCOCCO", "outcome": "inactive"}, {"compound": "Cc1ccsc1/C=C/C1=NCCCN1C", "outcome": "inactive"}, {"compound": "CCCOC(OCCC)OCCC", "outcome": "inactive"}, {"compound": "CCN(CC)CC(=O)Nc1c(C)cccc1C", "outcome": "inactive"}, {"compound": "CNS(=O)(=O)CCc1ccc2[nH]cc(C3CCN(C)CC3)c2c1", "outcome": "inactive"}, {"compound": "O=C1c2ccccc2C(=O)c2cc(S(=O)(=O)O)ccc21", "outcome": "inactive"}, {"compound": "CC(C)(C)c1n[nH]c(=S)n(N)c1=O", "outcome": "inactive"}]}]}
